Test results published in PubChem BioAssay (NCI).
This is part of a sample that, as a whole, favours compounds with a hit. Of some 79,000 tested, about 15% had one in any assay. Active and inactive are the calls of the source. No stated cut-off is given here; in the data, active means growth inhibition above about 70%; inactive means the rest.

Key:
[1] = NCI Yeast Anticancer Drug Screen. Data for the rad52 strain (AID 147);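 further: 0% = growth of vehicle-treated control cultures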; settings: S. cerevisiae rad52 mutant growth inhibition, active compounds read high
Procedure, shortened: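 Yeast strain carrying a DNA damage repair alteration was exposed to test compounds. Growth inhibition was measured relative to vehicle-treated controls.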

[2] = NCI Yeast Anticancer Drug Screen. Data for the wt1 strain (AID 149);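 further: 0% = growth of vehicle-treated wt1 cultures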; settings: S. cerevisiae wt1 strain (SPY 50644) growth inhibition, active compounds read high
Procedure, shortened: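 Compounds are added to wt1 yeast cultures. Growth is then measured. Inhibition is expressed relative to vehicle-treated controls.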

[3] = NCI Yeast Anticancer Drug Screen. Data for the rad50EPP+ strain (AID 151);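 further: 0% = growth of vehicle-treated control cultures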; settings: S. cerevisiae rad50 mutant strain, active compounds read high
Procedure, shortened: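 Yeast strain carrying rad50 alteration (rad50EPP+) exposed to compounds; growth inhibition measured relative to vehicle-treated controls.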

[4] = NCI Yeast Anticancer Drug Screen. Data for the mgt1 strain (AID 153); settings: S. cerevisiae mgt1 mutant growth inhibition, active compounds read high
Procedure, shortened: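 Yeast mgt1 strain (DNA repair/cell-cycle alteration panel) exposed to compounds; growth inhibition measured relative to vehicle-treated controls.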

[5] = NCI Yeast Anticancer Drug Screen. Data for the rad50 strain (AID 155);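 further: 0% = growth of vehicle-only cultures of the same strain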; settings: S. cerevisiae rad50 strain growth inhibition, active compounds read high
Procedure, shortened: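 Inhibition values express reduced yeast growth in compound-treated cultures relative to vehicle-treated controls.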

[6] = NCI Yeast Anticancer Drug Screen. Data for the mec2-1 strain (AID 157); settings: S. cerevisiae mec2-1 strain, active compounds read high
Procedure, shortened: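 mec2-1 yeast strain, carrying an alteration in DNA damage repair or cell cycle control, was exposed to compounds; growth inhibition was measured relative to vehicle-treated controls.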

[7] = NCI Yeast Anticancer Drug Screen. Data for the rad14 strain (AID 159);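 further: 0% = growth of vehicle-treated control cultures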; settings: S. cerevisiae rad14 strain growth inhibition, active compounds read high
Procedure, shortened: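 A mutant yeast strain defective in DNA damage repair is treated with compound; inhibition of its growth is scored against untreated, vehicle-exposed cultures.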

[8] = NCI Yeast Anticancer Drug Screen. Data for the sgs1 mgt1 strain (AID 161);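 further: 0% = growth of cultures given vehicle only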; settings: S. cerevisiae sgs1 mgt1 strain, active compounds read high
Procedure, shortened: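 Percent growth inhibition was derived by comparing compound-exposed mutant yeast with vehicle-exposed cultures. The strain carries alterations in DNA damage repair.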

[9] = NCI Yeast Anticancer Drug Screen. Data for the CLN2oe strain (AID 163);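 further: 0% = growth of vehicle-only control cultures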; settings: S. cerevisiae CLN2oe strain, active compounds read high
Procedure, shortened: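 Yeast cells carrying a defined cell-cycle control alteration were exposed to test compounds. Growth inhibition was scored against vehicle-treated control cultures.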

[10] = NCI Yeast Anticancer Drug Screen. Data for the bub3 strain (AID 167); settings: S. cerevisiae bub3 mutant strain, active compounds read high
Procedure, shortened: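 Steps: expose the mutant yeast strain to compound; grow alongside vehicle-treated cultures; measure growth; express inhibition against the vehicle cultures.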

[11] = NCI Yeast Anticancer Drug Screen. Data for the wt2 strain (AID 169);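 further: 0% = growth of vehicle-treated yeast cultures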; settings: S. cerevisiae wt2 strain growth inhibition, active compounds read high
Procedure, shortened: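 Yeast cells were exposed to test compounds, and growth inhibition was measured relative to vehicle-treated controls.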

[12] = NCI Yeast Anticancer Drug Screen. Data for the mlh1 strain (AID 171);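 further: 0% = growth of vehicle-treated control cultures of the same strain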; settings: S. cerevisiae mlh1 strain growth inhibition, active compounds read high
Procedure, shortened: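 Yeast carrying a defined genetic alteration in DNA damage repair or cell cycle control were exposed to test compounds. Growth inhibition was measured relative to vehicle-treated controls.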

[13] = NCI Yeast Anticancer Drug Screen. Data for the sgs1 strain (AID 173);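 further: 0% = growth of vehicle-only control cultures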; settings: S. cerevisiae sgs1 mutant, active compounds read high
Procedure, shortened: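 Yeast mutant strains carrying defined defects in DNA damage repair or cell cycle control were exposed to test compounds. Growth inhibition was scored against vehicle-treated controls.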

[14] = NCI Yeast Anticancer Drug Screen. Data for the mlh1 rad18 strain (AID 175); settings: S. cerevisiae mlh1 rad18 strain growth inhibition, active compounds read high
Procedure, shortened: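 Growth inhibition of the yeast strain was measured after compound exposure and expressed relative to vehicle-treated controls. The strain carries defined defects in DNA damage repair.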

[15] = NCI Yeast Anticancer Drug Screen. Data for the rad18 strain (AID 177); settings: S. cerevisiae rad18 mutant growth inhibition, active compounds read high
Procedure, shortened: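 Yeast carrying a defined DNA damage repair alteration were exposed to compounds. Growth inhibition was expressed relative to vehicle-treated controls.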

[16] = at 5.0 µM (retest, dose inferred, filed as 0.5)
[17] = at 50.0 µM (retest, dose inferred, filed as 5.0)

Measured: growth inhibition

NNC(=S)Nc1cccc(Cl)c1
inactive: [1]; at 1.2 µM -16% | [1]; at 3.7 µM -26% | [1]; at 11.0 µM -16% | [1]; at 33.0 µM 6% | [2]; at 1.2 µM -8% | [2]; at 3.7 µM -8% | [2]; at 11.0 µM -14% | [2]; at 33.0 µM 14% | [3]; at 1.2 µM -29% | [3]; at 3.7 µM -28% | [3]; at 11.0 µM -31% | [3]; at 33.0 µM -55% | [3]; at 100.0 µM -47% | [4]; at 1.2 µM -18% | [4]; at 3.7 µM -19% | [4]; at 11.0 µM 20% | [4]; at 33.0 µM 68% | [5]; at 1.2 µM -33% | [5]; at 3.7 µM -36% | [5]; [16] 58% | [5]; at 11.0 µM -20% | [5]; at 33.0 µM 27% | [5]; [17] 58% | [6]; at 1.2 µM -54% | [6]; at 3.7 µM -41% | [6]; [16] 63% | [6]; at 11.0 µM -40% | [6]; at 33.0 µM -5% | [6]; [17] 58% | [7]; at 1.2 µM -27% | [7]; at 3.7 µM -25% | [7]; at 11.0 µM -28% | [7]; at 33.0 µM 26% | [8]; [16] 9% | [9]; at 1.2 µM 0% | [9]; at 3.7 µM 15% | [9]; at 11.0 µM -3% | [9]; at 33.0 µM 3% | [10]; at 1.2 µM -12% | [10]; at 3.7 µM -9% | [10]; [16] 31% | [10]; at 11.0 µM -9% | [10]; at 33.0 µM 35% | [11]; at 1.2 µM -27% | [11]; at 3.7 µM -23% | [11]; at 11.0 µM -25% | [11]; at 33.0 µM 8% | [12]; at 1.2 µM -6% | [12]; at 3.7 µM -17% | [12]; at 11.0 µM -8% | [12]; at 33.0 µM 45% | [13]; at 1.2 µM -18% | [13]; at 3.7 µM -22% | [13]; at 11.0 µM -8% | [13]; at 33.0 µM 32% | [14]; [16] 40% | [14]; [17] 54% | [15]; at 1.2 µM -17% | [15]; at 3.7 µM -11% | [15]; at 11.0 µM -6% | [15]; at 33.0 µM 24%
active: [1]; at 100.0 µM 79% | [2]; at 100.0 µM 86% | [4]; at 100.0 µM 97% | [5]; at 50.0 µM 76% | [5]; at 100.0 µM 92% | [6]; at 50.0 µM 78.6% | [6]; at 100.0 µM 91% | [7]; at 100.0 µM 95% | [8]; [17] 97% | [9]; at 100.0 µM 71% | [10]; [17] 95% | [10]; at 100.0 µM 90% | [11]; at 100.0 µM 87% | [12]; at 100.0 µM 95% | [13]; at 100.0 µM 89% | [14]; at 50.0 µM 75.1% | [15]; at 100.0 µM 88%

CCN(CC)CCNC(=O)c1nn(-c2ccc(Cl)cc2)c2c1CCc1cc(OC)ccc1-2
active: [1]; at 100.0 µM 94% | [4]; at 100.0 µM 81% | [5]; [17] 80% | [5]; at 100.0 µM 95% | [6]; at 100.0 µM 73% | [7]; at 100.0 µM 92% | [10]; [17] 77% | [10]; at 100.0 µM 83% | [11]; at 100.0 µM 96% | [12]; at 100.0 µM 87% | [13]; at 100.0 µM 90% | [14]; [17] 81% | [15]; at 100.0 µM 95%
inactive: [1]; at 1.2 µM -16% | [1]; at 3.7 µM 13% | [1]; at 11.0 µM 26% | [1]; at 33.0 µM 40% | [2]; at 1.2 µM 10% | [2]; at 3.7 µM 22% | [2]; at 11.0 µM 25% | [2]; at 33.0 µM 24% | [2]; at 100.0 µM 58% | [3]; at 1.2 µM 18% | [3]; at 3.7 µM 32% | [3]; at 11.0 µM 43% | [3]; at 33.0 µM 44% | [3]; at 100.0 µM 56% | [4]; at 1.2 µM 12% | [4]; at 3.7 µM 10% | [4]; at 11.0 µM 8% | [4]; at 33.0 µM 12% | [5]; at 1.2 µM 6% | [5]; at 3.7 µM 5% | [5]; [16] 1% | [5]; at 11.0 µM 17% | [5]; at 33.0 µM 59% | [5]; at 50.0 µM 59.2% | [6]; at 1.2 µM -10% | [6]; at 3.7 µM -2% | [6]; [16] -16% | [6]; at 11.0 µM 4% | [6]; at 33.0 µM 0% | [6]; [17] 54% | [6]; at 50.0 µM 66.4% | [7]; at 1.2 µM -1% | [7]; at 3.7 µM 2% | [7]; at 11.0 µM 10% | [7]; at 33.0 µM 24% | [10]; at 1.2 µM 9% | [10]; at 3.7 µM 9% | [10]; [16] 8% | [10]; at 11.0 µM 10% | [10]; at 33.0 µM 13% | [10]; at 50.0 µM 58.7% | [11]; at 1.2 µM -11% | [11]; at 3.7 µM -1% | [11]; at 11.0 µM -8% | [11]; at 33.0 µM 8% | [12]; at 1.2 µM 13% | [12]; at 3.7 µM 17% | [12]; at 11.0 µM 10% | [12]; at 33.0 µM 0% | [13]; at 1.2 µM 3% | [13]; at 3.7 µM 2% | [13]; at 11.0 µM 8% | [13]; at 33.0 µM 14% | [14]; [16] -1% | [15]; at 1.2 µM -4% | [15]; at 3.7 µM 4% | [15]; at 11.0 µM 1% | [15]; at 33.0 µM 18%
